# Reference: PubChem BioAssay (NCATS)
# Results filed as inconclusive are left out. A call without a number means that no potency is given here. The source made the active and inactive calls. Calls follow the shape of the full dose curve.
# Key:
# [1] = Primary qHTS for inhibitors of SARS-S pseudo-typed particle cell entry (AID 1479145); settings: SARS-S pseudotyped particle cell entry, luciferase reporter; series mostly up to 57.1 µM; also: nearly all actives have a fitted effect of over 45% in size
# [2] = Primary qHTS for Huh7 cytotoxicity: counterscreen for inhibitors of MERS-S pseudotyped particle cell entry (AID 1479147); settings: cell viability read-out; series mostly up to 57.1 µM
# [3] = Primary qHTS for inhibitors of MERS-S pseudo-typed particle cell entry (AID 1479149); settings: MERS-S pseudotyped particle entry, luciferase; series mostly up to 57.1 µM; also: nearly all actives have a fitted effect of over 60% in size
# [4] = Primary qHTS for Vero E6 cytotoxicity: counterscreen for inhibitors of SARS-S pseudo-typed particle cell entry (AID 1479150); settings: cell viability; series mostly up to 57.1 µM
# [5] = Cytotoxicity counterscreen for inhibitors of SARS-CoV-2 cell entry (AID 1645845); settings: cell viability (SARS-CoV-2 entry assay cells); series mostly up to 57.1 µM; also: nearly all actives have a fitted effect of over 50% in size
# In short: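 48 h compound treatment (after 1 h preincubation), HEK293-ACE2 cells, 37 C/5% CO2; ATP luminescence endpoint; normalized to cell wells and media blanks.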
# [6] = Primary qHTS to identify inhibitors of SARS-CoV-2 cell entry (AID 1645846); settings: SARS-CoV-2 pseudovirus cell entry assay, luminescence; activity change, negative = inhibition: at 57.1 µM (top of the series) unless noted; also: nearly all actives have a fitted effect of over 45% in size
# In short: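 HEK293-ACE2 (Expi293F, stable hACE2), 1500 cells/well, o/n 37C; cpd 23 nL pin, 1 h; MLV-PP w/ SARS-CoV-2-S (Wuhan-Hu-1, Δ19 C-term); 48 h 37C; Bright-Glo luminescence; normalized vs S-PP and bald PP.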
structure (smiles),measurement,setting,value
C[S+](CC[C@H](N)C(=O)O)C[C@H]1O[C@@H](n2cnc3c(N)ncnc32)[C@H](O)[C@H]1O (stereo partly specified),Potency,[1],inactive
same,Potency,[2],inactive
same,Potency,[3],inactive
same,Potency,[4],inactive
same,Potency,[5],inactive
same,Potency,[6],inactive
Cc1oc(=O)oc1COC(=O)N1CC[C@@H](N2CC/C(=C\C3=C(C(=O)O)N4C(=O)[C@@H](NC(=O)/C(=N/O)c5nsc(N)n5)[C@H]4SC3)C2=O)C1,Potency,[1],inactive
same,Potency,[2],inactive
same,Potency,[3],inactive
same,Potency,[4],inactive
same,Potency,[5],inactive
same,"activity change, negative = inhibition",[6],-27.9%
O=S(=O)(O)CC(S)CS (stereo unspecified),Potency,[1],inactive
same,Potency,[2],inactive
same,Potency,[3],inactive
same,Potency,[4],inactive
same,Potency,[5],inactive
same,Potency,[6],inactive
CO[C@H]1C[C@@H]2CC[C@@H](C)[C@@](O)(O2)C(=O)C(=O)N2CCCC[C@H]2C(=O)O[C@H]([C@H](C)C[C@@H]2CC[C@@H](OC(=O)C(C)(CO)CO)[C@H](OC)C2)CC(=O)[C@H](C)/C=C(\C)[C@@H](O)[C@@H](OC)C(=O)[C@H](C)C[C@H](C)/C=C/C=C/C=C/1C,Potency,[1],inactive
same,Potency,[2],inactive
same,Potency,[3],inactive
same,Potency,[4],inactive
same,Potency,[5],inactive
same,"activity change, negative = inhibition",[6],-29.8% [at 27.1 µM]
C=C1CC[C@H](O)C/C1=C\C=C1/CCC[C@]2(C)[C@@H]([C@H](C)CC[C@H](O)C(C)(C)O)CC[C@@H]12,Potency,[1],inactive
same,Potency,[2],inactive
same,Potency,[3],inactive
same,Potency,[4],inactive
same,Potency,[5],inactive
same,"activity change, negative = inhibition",[6],-14.2%
CN=C(NC)NCc1ccccc1,Potency,[1],inactive
same,Potency,[2],inactive
same,Potency,[3],inactive
same,Potency,[4],inactive
same,Potency,[5],inactive
same,"activity change, negative = inhibition",[6],-12.2%
OCC1OC(c2ccc(Cl)c(Cc3ccc(OC4CCOC4)cc3)c2)C(O)C(O)C1O (stereo unspecified),Potency,[1],inactive
same,Potency,[2],inactive
same,Potency,[3],inactive
same,Potency,[4],inactive
same,Potency,[5],inactive
same,"activity change, negative = inhibition",[6],-20.7%
CN(Cc1ccccc1)C(=O)[C@H](NC(=O)c1cc2cc(NC(=O)c3ccccc3-c3ccc(C(F)(F)F)cc3)ccc2n1C)c1ccccc1,Potency,[1],inactive
same,Potency,[2],inactive
same,Potency,[3],inactive
same,Potency,[4],inactive
same,Potency,[5],inactive
same,"activity change, negative = inhibition",[6],-7.12%
O=C(O)CCCN1CCC(O[C@@H](c2ccc(Cl)cc2)c2ccccn2)CC1,Potency,[1],inactive
same,Potency,[2],inactive
same,Potency,[3],inactive
same,Potency,[4],inactive
same,Potency,[5],inactive
same,"activity change, negative = inhibition",[6],-17.2%
Cc1nc(NS(=O)(=O)c2ccc(N)cc2)nc(C)c1Br,Potency,[1],inactive
same,Potency,[2],inactive
same,Potency,[3],inactive
same,Potency,[4],inactive
same,Potency,[5],inactive
same,"activity change, negative = inhibition",[6],-21.5%
O=C(O)c1ccc(NC(=O)[C@H](Cc2ccc(O)cc2)NC(=O)c2ccccc2)cc1,Potency,[1],inactive
same,Potency,[2],inactive
same,Potency,[3],inactive
same,Potency,[4],inactive
same,Potency,[5],inactive
same,"activity change, negative = inhibition",[6],-10.6%
CCCCC(CC)COC(=O)c1ccc(Nc2nc(Nc3ccc(C(=O)OCC(CC)CCCC)cc3)nc(Nc3ccc(C(=O)OCC(CC)CCCC)cc3)n2)cc1 (stereo unspecified),Potency,[1],inactive
same,Potency,[2],inactive
same,Potency,[3],inactive
same,Potency,[4],inactive
same,Potency,[5],inactive
same,"activity change, negative = inhibition",[6],-28%
CC[C@H]1[C@@H](O)[C@@H]2[C@H](CC[C@]3(C)[C@@H]([C@H](C)CCC(=O)O)CC[C@@H]23)[C@@]2(C)CC[C@@H](O)C[C@@H]12,Potency,[1],inactive
same,Potency,[2],inactive
same,Potency,[3],inactive
same,Potency,[4],inactive
same,Potency,[5],inactive
same,"activity change, negative = inhibition",[6],-6.18%
C#C[C@]1(O)CC[C@H]2[C@@H]3CCC4=C/C(=N/O)CC[C@@H]4[C@H]3CC[C@@]21CC,Potency,[1],inactive
same,Potency,[2],inactive
same,Potency,[3],inactive
same,Potency,[4],inactive
same,Potency,[5],inactive
same,"activity change, negative = inhibition",[6],-1.12%
C[C@@H](O)[C@H]1C(=O)N2C(C(=O)[O-])=C(SC3Cn4cnc[n+]4C3)[C@H](C)[C@H]12 (stereo partly specified),"activity change, negative = inhibition",[1],-18.9% [at 11.4 µM] (inactive)
same,outcome,[2],inactive [at 11.4 µM]
same,"activity change, negative = inhibition",[3],-3.17% [at 11.4 µM] (inactive)
same,"activity change, negative = cytotoxicity",[4],4.16% [at 11.4 µM] (inactive)
same,outcome,[5],inactive [at 11.3 µM]
same,"activity change, negative = inhibition",[6],-12.2% [at 11.3 µM]
CCC(CC)[C@H](NC(C)=O)[C@@H]1[C@H](O)[C@@H](C(=O)O)C[C@H]1N=C(N)N,outcome,[1],inactive [at 0.573 µM]
same,outcome,[2],inactive [at 0.573 µM]
same,outcome,[3],inactive [at 0.573 µM]
same,outcome,[4],inactive [at 0.573 µM]
same,outcome,[5],inactive [at 0.702 µM]
same,"activity change, negative = inhibition",[6],-12.4% [at 0.702 µM]
CCN1CCN(C(=O)N[C@@H](C(=O)N[C@]2(OC)C(=O)N3C(C(=O)O)=C(CSc4nnnn4C)CS[C@@H]32)[C@H](C)O)C(=O)C1=O,Potency,[1],inactive
same,Potency,[2],inactive
same,Potency,[3],inactive
same,Potency,[4],inactive
same,Potency,[5],inactive
same,"activity change, negative = inhibition",[6],-16.3%
C=C1/C(=C/C=C2\CCC[C@]3(C)[C@@H]([C@H](C)CCCC(C)(C)O)CC[C@@H]23)C[C@@H](O)[C@@H](OCCCO)[C@@H]1O,Potency,[1],inactive
same,Potency,[2],inactive
same,Potency,[3],inactive
same,Potency,[4],inactive
same,Potency,[5],inactive
same,"activity change, negative = inhibition",[6],-12.1%
CC(=O)[O][Al][O]C(C)=O,"activity change, negative = inhibition",[1],-39.3% [at 11.4 µM] (inactive)
same,outcome,[2],inactive [at 11.4 µM]
same,outcome,[3],inactive [at 11.4 µM]
same,"activity change, negative = cytotoxicity",[4],-2.68% [at 11.4 µM] (inactive)
same,outcome,[5],inactive [at 11.3 µM]
same,"activity change, negative = inhibition",[6],-37.2% [at 11.3 µM]
CSCC[C@H](N)C(=O)O,Potency,[1],inactive
same,Potency,[2],inactive
same,Potency,[3],inactive
same,Potency,[4],inactive
same,Potency,[5],inactive
same,Potency,[6],inactive
NCc1ccccc1CC(=O)N[C@@H]1C(=O)N2C(C(=O)O)=C(CSc3nnnn3CC(=O)O)CS[C@H]12,Potency,[1],inactive
same,Potency,[2],inactive
same,Potency,[3],inactive
same,Potency,[4],inactive
same,Potency,[5],inactive
same,"activity change, negative = inhibition",[6],-25.4%
